The record followed here is ChEMBL document CHEMBL1961873, “Compounds: GSK PKIS; Assays: Nanosyn kinase panel” (2012).

In assay [1] the target is T1, Ephrin type-B receptor 2 (Homo sapiens) (UniProt P29323).
T1 sequence (whole entry): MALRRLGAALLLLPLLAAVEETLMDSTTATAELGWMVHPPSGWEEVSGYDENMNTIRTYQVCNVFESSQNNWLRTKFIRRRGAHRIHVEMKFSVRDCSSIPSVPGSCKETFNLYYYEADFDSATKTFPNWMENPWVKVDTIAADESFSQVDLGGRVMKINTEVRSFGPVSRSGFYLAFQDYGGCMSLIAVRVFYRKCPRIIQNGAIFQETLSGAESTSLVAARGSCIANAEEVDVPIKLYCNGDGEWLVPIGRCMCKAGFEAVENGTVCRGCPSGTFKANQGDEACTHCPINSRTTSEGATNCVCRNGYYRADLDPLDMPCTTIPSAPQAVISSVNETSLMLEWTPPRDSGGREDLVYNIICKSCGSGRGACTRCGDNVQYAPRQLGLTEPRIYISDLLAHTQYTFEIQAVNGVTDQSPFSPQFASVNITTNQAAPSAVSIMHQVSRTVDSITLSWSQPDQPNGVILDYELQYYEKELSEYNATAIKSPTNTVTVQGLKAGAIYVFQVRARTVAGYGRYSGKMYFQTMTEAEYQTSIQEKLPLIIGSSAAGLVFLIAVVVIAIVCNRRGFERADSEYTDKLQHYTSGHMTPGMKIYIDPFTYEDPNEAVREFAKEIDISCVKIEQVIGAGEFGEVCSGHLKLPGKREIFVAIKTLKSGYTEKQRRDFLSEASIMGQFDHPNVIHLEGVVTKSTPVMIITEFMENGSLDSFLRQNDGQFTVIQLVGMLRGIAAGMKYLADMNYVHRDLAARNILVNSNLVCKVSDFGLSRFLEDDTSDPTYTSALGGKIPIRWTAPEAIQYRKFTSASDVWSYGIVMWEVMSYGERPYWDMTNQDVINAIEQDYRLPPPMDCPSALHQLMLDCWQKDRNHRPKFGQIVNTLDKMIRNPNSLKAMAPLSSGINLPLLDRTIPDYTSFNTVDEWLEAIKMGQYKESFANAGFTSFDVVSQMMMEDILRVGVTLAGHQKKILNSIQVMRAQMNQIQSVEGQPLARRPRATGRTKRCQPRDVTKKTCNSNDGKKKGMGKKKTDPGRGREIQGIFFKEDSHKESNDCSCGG
To be noted: at 1 µM.

Assay [2] deals with T2, Ephrin type-B receptor 3 (Homo sapiens) (UniProt P54753).
T2 sequence (whole entry): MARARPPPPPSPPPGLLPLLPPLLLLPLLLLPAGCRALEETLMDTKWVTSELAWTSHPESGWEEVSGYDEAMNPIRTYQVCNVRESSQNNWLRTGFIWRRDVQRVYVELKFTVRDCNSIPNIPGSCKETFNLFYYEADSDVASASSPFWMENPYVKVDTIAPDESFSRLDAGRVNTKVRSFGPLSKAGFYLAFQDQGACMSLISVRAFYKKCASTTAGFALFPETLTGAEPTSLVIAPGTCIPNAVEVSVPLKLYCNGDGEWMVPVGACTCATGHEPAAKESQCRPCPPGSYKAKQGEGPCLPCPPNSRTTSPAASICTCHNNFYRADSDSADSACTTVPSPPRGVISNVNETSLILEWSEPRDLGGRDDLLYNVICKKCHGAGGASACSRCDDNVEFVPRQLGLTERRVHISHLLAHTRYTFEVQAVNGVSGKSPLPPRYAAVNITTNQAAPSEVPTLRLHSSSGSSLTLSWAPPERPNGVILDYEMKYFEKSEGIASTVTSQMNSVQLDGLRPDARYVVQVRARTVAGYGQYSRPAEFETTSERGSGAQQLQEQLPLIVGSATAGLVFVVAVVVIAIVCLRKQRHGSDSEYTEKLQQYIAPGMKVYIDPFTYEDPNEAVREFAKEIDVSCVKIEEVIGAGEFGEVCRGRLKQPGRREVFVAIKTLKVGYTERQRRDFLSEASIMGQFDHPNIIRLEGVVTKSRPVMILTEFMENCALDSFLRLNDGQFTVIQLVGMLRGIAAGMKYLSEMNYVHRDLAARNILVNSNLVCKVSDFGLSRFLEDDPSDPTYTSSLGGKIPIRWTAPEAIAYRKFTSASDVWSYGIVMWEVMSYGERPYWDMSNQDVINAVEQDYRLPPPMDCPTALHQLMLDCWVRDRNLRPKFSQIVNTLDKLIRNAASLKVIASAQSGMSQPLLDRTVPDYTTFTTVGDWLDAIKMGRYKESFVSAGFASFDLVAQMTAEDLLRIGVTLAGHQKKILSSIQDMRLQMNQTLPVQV
To be noted: at 0.1 µM.

Assay [3] deals with T2, Ephrin type-B receptor 3 (Homo sapiens). The note with it: at 1 µM.
Assay [4] deals with T3, Ephrin type-B receptor 4 (Homo sapiens) (UniProt P54760).
T3 sequence (whole entry): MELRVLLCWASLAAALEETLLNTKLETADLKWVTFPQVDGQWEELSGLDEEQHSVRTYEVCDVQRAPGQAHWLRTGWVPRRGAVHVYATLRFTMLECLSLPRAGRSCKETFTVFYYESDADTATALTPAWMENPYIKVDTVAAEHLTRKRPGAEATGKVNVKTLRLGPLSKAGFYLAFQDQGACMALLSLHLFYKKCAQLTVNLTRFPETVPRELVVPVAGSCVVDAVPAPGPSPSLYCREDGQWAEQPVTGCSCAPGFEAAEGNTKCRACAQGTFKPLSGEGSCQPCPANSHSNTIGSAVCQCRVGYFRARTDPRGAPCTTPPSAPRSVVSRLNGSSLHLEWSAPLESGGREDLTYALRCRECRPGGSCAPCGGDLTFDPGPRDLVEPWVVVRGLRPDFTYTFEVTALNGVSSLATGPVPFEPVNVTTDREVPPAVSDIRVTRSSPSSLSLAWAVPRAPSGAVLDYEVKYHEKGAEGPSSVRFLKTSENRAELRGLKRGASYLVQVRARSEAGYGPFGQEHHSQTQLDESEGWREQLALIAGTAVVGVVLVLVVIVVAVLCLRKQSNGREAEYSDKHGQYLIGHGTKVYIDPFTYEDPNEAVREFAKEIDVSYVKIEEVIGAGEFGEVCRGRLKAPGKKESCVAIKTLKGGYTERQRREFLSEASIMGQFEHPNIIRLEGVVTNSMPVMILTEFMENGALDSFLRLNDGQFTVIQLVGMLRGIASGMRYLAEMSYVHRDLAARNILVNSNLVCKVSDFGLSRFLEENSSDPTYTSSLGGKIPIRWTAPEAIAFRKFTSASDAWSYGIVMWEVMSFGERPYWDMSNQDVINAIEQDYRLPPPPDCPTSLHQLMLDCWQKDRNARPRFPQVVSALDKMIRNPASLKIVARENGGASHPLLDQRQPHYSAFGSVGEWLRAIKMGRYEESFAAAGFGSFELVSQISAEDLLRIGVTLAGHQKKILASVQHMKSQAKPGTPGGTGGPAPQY
The note with it: at 0.1 µM.

Assay [5] concerns the target T3, Ephrin type-B receptor 4 (Homo sapiens). The note with it: at 1 µM.
The target in assay [6] is Receptor tyrosine-protein kinase erbB-2 (Homo sapiens) (UniProt P04626). To be noted: at 0.1 µM.
Assay [7] has the same target. The note with it: at 1 µM.
Assay [8] concerns the target Receptor tyrosine-protein kinase erbB-4 (Homo sapiens) (UniProt Q15303). To be noted: at 0.1 µM.
Assay [9] has the same target. To be noted: at 1 µM.
Assay [10] concerns the target Tyrosine-protein kinase Fer (Homo sapiens) (UniProt P16591). The note with it: at 0.1 µM.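 Note: reported figures are averaged percent inhibition of FER.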

Sequence of Receptor tyrosine-protein kinase erbB-2 (Homo sapiens) (P04626 whole entry): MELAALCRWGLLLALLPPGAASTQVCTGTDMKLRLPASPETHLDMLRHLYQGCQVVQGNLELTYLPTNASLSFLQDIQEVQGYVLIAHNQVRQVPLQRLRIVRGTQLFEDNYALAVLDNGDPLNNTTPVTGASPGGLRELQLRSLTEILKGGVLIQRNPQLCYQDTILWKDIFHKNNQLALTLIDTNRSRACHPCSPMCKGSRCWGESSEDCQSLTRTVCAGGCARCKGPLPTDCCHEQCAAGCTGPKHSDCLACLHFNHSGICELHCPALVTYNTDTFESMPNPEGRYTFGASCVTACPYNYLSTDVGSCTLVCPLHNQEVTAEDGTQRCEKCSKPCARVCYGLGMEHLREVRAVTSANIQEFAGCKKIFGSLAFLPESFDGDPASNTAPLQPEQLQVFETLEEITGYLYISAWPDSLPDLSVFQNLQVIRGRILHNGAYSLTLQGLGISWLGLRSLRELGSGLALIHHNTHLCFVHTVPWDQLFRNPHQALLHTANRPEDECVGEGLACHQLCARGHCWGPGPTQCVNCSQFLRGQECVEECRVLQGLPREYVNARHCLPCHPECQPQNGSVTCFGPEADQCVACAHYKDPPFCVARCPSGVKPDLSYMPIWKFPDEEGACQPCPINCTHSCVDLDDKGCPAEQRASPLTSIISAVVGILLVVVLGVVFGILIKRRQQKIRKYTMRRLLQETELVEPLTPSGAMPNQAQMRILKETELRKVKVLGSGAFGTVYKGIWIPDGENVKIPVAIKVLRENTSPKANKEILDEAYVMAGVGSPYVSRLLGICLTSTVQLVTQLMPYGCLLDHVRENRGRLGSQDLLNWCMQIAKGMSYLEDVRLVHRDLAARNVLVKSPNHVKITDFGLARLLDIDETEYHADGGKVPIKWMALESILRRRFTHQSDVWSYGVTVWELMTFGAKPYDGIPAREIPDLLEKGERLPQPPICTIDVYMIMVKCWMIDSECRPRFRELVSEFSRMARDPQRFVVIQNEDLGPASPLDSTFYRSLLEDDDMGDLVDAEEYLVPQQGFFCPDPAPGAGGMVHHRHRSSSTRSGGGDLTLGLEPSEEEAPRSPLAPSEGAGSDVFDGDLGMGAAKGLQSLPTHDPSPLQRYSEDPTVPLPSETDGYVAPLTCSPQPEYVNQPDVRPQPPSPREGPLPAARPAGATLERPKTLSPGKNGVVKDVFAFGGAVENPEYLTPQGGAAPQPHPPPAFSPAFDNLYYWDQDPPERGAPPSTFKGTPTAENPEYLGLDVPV
Sequence of Receptor tyrosine-protein kinase erbB-4 (Homo sapiens) (Q15303 whole entry): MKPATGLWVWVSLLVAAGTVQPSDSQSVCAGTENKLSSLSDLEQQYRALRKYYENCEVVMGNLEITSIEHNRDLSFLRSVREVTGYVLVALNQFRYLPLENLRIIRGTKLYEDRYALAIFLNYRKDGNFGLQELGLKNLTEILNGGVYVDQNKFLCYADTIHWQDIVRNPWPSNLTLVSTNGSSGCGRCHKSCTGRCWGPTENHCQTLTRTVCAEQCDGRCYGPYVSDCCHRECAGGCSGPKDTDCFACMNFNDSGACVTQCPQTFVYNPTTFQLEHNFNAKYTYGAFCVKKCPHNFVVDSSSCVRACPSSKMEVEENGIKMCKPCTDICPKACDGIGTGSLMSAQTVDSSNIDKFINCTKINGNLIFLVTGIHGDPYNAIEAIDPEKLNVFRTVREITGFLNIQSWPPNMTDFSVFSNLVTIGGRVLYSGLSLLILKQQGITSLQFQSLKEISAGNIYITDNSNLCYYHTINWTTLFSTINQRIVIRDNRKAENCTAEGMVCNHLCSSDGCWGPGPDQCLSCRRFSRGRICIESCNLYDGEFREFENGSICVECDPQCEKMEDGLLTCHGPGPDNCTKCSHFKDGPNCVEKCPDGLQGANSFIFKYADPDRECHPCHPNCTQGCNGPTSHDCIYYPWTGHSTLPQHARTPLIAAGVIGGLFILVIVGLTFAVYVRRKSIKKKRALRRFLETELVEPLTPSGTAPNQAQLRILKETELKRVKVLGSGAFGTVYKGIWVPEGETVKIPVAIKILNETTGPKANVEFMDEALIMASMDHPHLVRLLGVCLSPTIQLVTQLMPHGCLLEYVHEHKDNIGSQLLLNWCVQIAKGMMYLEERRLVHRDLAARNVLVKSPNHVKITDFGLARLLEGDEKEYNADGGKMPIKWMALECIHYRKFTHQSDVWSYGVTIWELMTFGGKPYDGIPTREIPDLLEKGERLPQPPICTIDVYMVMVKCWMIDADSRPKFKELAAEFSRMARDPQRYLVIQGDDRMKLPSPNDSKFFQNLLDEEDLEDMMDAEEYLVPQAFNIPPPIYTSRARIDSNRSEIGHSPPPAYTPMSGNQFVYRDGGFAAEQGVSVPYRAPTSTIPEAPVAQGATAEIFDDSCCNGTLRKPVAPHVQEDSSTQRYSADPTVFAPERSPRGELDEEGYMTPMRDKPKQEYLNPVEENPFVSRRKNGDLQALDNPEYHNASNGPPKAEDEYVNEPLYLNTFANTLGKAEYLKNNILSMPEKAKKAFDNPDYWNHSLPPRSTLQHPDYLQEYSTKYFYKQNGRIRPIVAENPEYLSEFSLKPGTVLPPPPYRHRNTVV
Sequence of Tyrosine-protein kinase Fer (Homo sapiens) (P16591 whole entry, looked up): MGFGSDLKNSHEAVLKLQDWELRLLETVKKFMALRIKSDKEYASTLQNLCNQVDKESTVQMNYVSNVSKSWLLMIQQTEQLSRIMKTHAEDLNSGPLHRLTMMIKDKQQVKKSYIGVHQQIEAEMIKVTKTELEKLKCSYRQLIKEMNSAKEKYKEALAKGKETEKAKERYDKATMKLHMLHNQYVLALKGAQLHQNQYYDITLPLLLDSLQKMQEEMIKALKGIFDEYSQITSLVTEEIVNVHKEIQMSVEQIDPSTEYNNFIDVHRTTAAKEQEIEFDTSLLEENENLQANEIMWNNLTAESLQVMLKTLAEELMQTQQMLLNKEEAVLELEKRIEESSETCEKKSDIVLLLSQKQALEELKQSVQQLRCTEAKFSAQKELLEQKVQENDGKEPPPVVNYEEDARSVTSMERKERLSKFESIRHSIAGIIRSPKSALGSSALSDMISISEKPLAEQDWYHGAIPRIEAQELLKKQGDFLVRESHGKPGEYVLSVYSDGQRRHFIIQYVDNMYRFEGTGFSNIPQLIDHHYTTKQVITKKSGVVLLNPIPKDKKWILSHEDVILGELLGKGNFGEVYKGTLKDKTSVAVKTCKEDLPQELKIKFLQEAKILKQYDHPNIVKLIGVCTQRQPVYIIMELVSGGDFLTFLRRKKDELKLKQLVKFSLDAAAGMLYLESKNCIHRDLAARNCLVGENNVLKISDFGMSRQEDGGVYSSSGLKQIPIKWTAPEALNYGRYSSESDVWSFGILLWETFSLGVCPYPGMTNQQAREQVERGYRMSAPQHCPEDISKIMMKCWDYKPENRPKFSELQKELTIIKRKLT

Turning to `O=C1Nc2ccccc2/C1=C1\CCc2cc(O)ccc21`, the inhibition in assay [1] worked out at 9.85%; in assay [2], 7.65%; in assay [3], 3.73%; in assay [4], 1.66%; in [5], 2.84%; in assay [6], 0.88%. The inhibition in [7] was -3.46%; in assay [8] it was 8.95%; in [9] it was 13.7%; in assay [10], 7%.
With `CCCNc1cccc(-n2ncc3c(N/N=C/c4ccncc4)ncnc32)c1`, the inhibition is 9.31% in assay [1]; -1.29% in assay [2]; 1.75% in [3]; 1.55% in assay [4]; 5.77% in [5]; 2.33% in assay [6]. Moreover, the inhibition in assay [7] was 4.49%; in assay [8], 11.8%; in assay [9] it was 43%; in assay [10], -0.72%.
As for `CCS(=O)(=O)c1ccc(OC)c(Nc2ncc(-c3cccc(F)c3)o2)c1`, the inhibition in [1] is 45.9%; in assay [2], 3.05%; in assay [3] it was 6.76%; in assay [4], 5.59%; in [5] it was 31.7%; in assay [6] it was 38.7%. The inhibition in assay [7] is 5.62%; in [8], 9.46%; in [9] it was 17.8%; in [10] it was 2.32%.
As to `CC1=C(C(=O)Nc2ccc3[nH]nc(C)c3c2)C(c2ccc(C(F)(F)F)cc2)CC(=O)N1` (stereo not given), the inhibition in [1] was 3.69%; in assay [2], 5.28%; in assay [3], 2.84%; in assay [4], 1.98%; in [5] it was 4.06%; in assay [6], 0.35%. In addition, the inhibition in assay [7] was 0.13%; in assay [8], 9.2%; in assay [9], 16%; in assay [10], 1.26%.
Consider `Cc1cc(O)cc(C)c1/C=C/c1cncc(C(N)=O)c1`, for which the inhibition in assay [1] was 56.7%; in [2] it was 5.06%; in [3], 9.99%; in [4], 9.23%; in assay [5], 46.1%; in assay [6], 5.08%. Besides, the inhibition in assay [7] was -0.51%; in assay [8], 12.7%; in [9], 14.4%; in assay [10] it was 2%.
As for `CC1=C(C(=O)Nc2ccc3[nH]ncc3c2)C(c2ccc(F)cc2)N=C(c2ccc(C(F)(F)F)nc2)N1` (stereo not given), the inhibition in [1] stood at 8.11%; in [2], 3.81%; in [3], 2.31%; in assay [4], 1.15%; in [5], 2.78%; in assay [6], 1.68%. For the same compound, the inhibition in [7] turned out to be 3.01%; in assay [8], 7.98%; in assay [9], 11.7%; in assay [10] it was 0.93%.
Regarding `COc1cc(N2CCN(C(C)C)CC2)ccc1Nc1nc(Nc2cccc3ncccc23)c2cc[nH]c2n1`, the inhibition in assay [1] is 2.09%; in [2] it was 1.16%; in assay [3] it was 0.4%; in assay [4], 0.17%; in assay [5], 0.88%; in assay [6], -0.99%. Besides, the inhibition in assay [7] is 2.24%; in assay [8], -0.3%; in assay [9] it was 5.51%; in assay [10], 7.7%.
Take `CS(=O)(=O)Nc1ccc(-c2ccc3c(NC(=O)C4CC4)n[nH]c3c2)cc1`: the inhibition was 11.6% in assay [1]; 4.92% in assay [2]; 4.97% in assay [3]; 2.13% in assay [4]; 4.33% in assay [5]; -0.58% in assay [6]. Besides, the inhibition in assay [7] was -2.83%; in [8] it was -5.65%; in [9] it was 9.99%; in [10], 9.81%.
Turning to `COc1cc(N2CCN(C(C)C)CC2)ccc1Nc1nc(Nc2cccc(F)c2C(=O)O)c2cc[nH]c2n1`, the inhibition came to 12.6% in assay [1]; 3.69% in assay [2]; 6.24% in assay [3]; 2.82% in assay [4]; 2.84% in [5]; 3.72% in assay [6]. The inhibition in assay [7] was determined as 5.93%; in assay [8], 11.7%; in [9], 11.2%; in [10], 32.5%.
Consider `CN(c1ccc(NC(=O)NCCN2CCOCC2)cc1)c1ccnc(Nc2ccc(CS(C)(=O)=O)cc2)n1`, for which the inhibition in assay [1] was determined as 17.1%; in assay [2], 3.86%; in [3] it was 4.14%; in assay [4], 2.27%; in assay [5], 3.53%; in assay [6], 1.62%. Further, the inhibition in [7] is 4.12%; in [8] it was 6.8%; in assay [9] it was 4.94%; in assay [10] it was 3.77%.
As for `CCOc1ccc2c(-c3ccnc(Nc4cc(OC)cc(C(F)(F)F)c4)n3)cnn2n1`, the inhibition was 8.72% in [1]; 2.9% in [2]; 1.21% in assay [3]; 2.17% in assay [4]; 1.74% in assay [5]; 2.32% in assay [6]. In addition, the inhibition in [7] came to 2.46%; in assay [8], 4.82%; in assay [9], 4.44%; in assay [10], 2.36%.
For the compound `c1ccc(-c2n[nH]cc2-c2ccnc(-c3ccc(OCCn4ccnc4)cc3)c2)nc1`, the inhibition was 0.77% in [1]; 1.4% in [2]; -0.01% in assay [3]; 0.04% in [4]; -0.88% in [5]; 0.33% in [6]. Moreover, the inhibition in [7] was -1.51%; in assay [8], -1.46%; in assay [9], 3.39%; in [10], 1.51%.
